Source: PubChem BioAssay (National Center for Advancing Translational Sciences (NCATS))
D1 potentiator: human D1 dopamine receptor positive modulation | potentiation, % at 10 µM | HEK293 TREx D1 cells, calcium flux, dopamine EC20 potentiation | 0.036% of 360,000 active | AID 504651; in the data active = potentiation above about 30%; note: 0% is about no effect
Target sequence (P21728 whole entry, looked up): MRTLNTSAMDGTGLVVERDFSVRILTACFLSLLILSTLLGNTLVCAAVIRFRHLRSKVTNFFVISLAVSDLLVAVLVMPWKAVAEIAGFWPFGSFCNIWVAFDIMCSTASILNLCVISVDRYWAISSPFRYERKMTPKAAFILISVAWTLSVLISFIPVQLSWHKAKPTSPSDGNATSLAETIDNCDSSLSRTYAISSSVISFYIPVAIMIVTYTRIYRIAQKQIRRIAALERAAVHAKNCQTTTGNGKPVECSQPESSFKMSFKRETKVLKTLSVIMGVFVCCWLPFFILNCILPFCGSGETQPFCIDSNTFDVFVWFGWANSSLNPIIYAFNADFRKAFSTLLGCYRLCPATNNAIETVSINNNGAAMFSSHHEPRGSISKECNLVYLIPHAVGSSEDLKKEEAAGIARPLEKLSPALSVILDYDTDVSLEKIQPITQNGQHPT
D1 antagonist: antagonists of human D1 dopamine receptor | HEK293 TREx D1 cells, calcium flux, dopamine EC80; stronger effect = lower value | AID 504652 | activity change, negative = inhibition, % at 10 µM | 3.2% of 360,000 active; in the data active = activity change below about -30%; note: % is set by controls: 0 for no effect and ±100 for the full control effect
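Inducible Hek293 Trex D1 cells (tetracycline, overnight, 30 C). Calcium dye 30–90 min RT. Antagonist mode: EC80 dopamine added after 180 s compound read.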
D3 antag: antagonists of human D3 dopamine receptor; 2.5% of 360,000 active; max response, negative = inhibition, %; D3R cells, DiscoveRx beta-arrestin luminescence, antagonist mode; stronger effect = lower value; in the data active = max response below about -50%; inconclusive = no clear call, values can overlap the other calls; note: % is set by controls: 0 for no effect and ±100 for the full control effect
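Cells plated overnight at 1500 cells/well, then exposed to library compounds with dopamine controls for 90 minutes at 37 degrees C. DiscoveRx reagent added for 30–60 minutes at room temperature; luminescence read, quantitative HTS format.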
DRD3 agonist: agonists of human D3 dopamine receptor. P35462. D3R DiscoveRx beta-arrestin cells, luminescence, 90 min. max activation, %. 0.58% of 410,000 active; in the data active = max activation above about 30%; note: 0% is about no effect
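Agonist-mode cell screen: cells plated at 1500/well and incubated overnight at 37 °C, then exposed to library compounds for 90 min at 37 °C. Detection reagent was added for 30–60 min at room temperature, and luminescence was read.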
D1 agonist: human D1 receptor agonism. HEK293 T-REx D1 cells, calcium flux, agonist mode. activation, % at 2 µM. 1% of 360,000 active. AID 504660; in the data active = activation above about 30%; note: 0% is about no effect
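Inducible HEK293 T-REx D1 cells, force-coupled to calcium signalling, were plated at 4000 cells/well with tetracycline and held overnight at 30 C. After no-wash calcium dye loading, compound-evoked calcium rise over 180 s flagged agonists.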
Active calls of the source: *; ? = inconclusive; . = no result given; ! = repeats disagree. Shown are actives, neighbours in structure and some others; about 6.1% of the full set was active somewhere.

SMILES | D1 potentiator | D1 antagonist | D3 antag | DRD3 agonist | D1 agonist
Cc1ccc(NS(=O)(=O)c2ccccc2)c(C)c1 | 3.6 | -6.3 | . | . | 1.8
Cc1cc(NC(=O)CSc2nc(-c3ccc(Cl)cc3)cs2)no1 | -2.6 | -45.9* | 4.0 | 0.1 | 2.4
Cc1ccc(Sc2ccc(N3CCC(C(=O)Nc4cc(C)cc(C)c4)CC3)nn2)cc1 | 6.3 | -47.5* | . | 0.1 | -0.6
COc1cc(C2C(C(=O)c3ccc(C)o3)=C(O)C(=O)N2c2cc(C)on2)cc(Br)c1O (centres undefined) | -0.9 | 6.0 | -57.3* | 0.4 | 1.7
Cc1ccc2nc(SCc3nnc(-c4ccccc4)o3)[nH]c2c1 | -0.5 | 12.4 | 9.3 | -1.2 | -0.8
CCOc1ccc(NC(=O)c2ccc(NC(=O)c3ccc(CN4CCOCC4)cc3)cc2)cc1 | -3.5 | -33.7* | 0.9 | 3.3 | 3.4
CC(=O)CCc1oc2c([N+](=O)[O-])cccc2c1-c1ccc(C)o1 | -3.6 | -18.4 | -4.6 | -4.0 | 2.7
COc1cc(C(=S)N2CCOCC2)cc(OC)c1OC(=O)c1ccc(C)cc1 | -1.8 | -2.1 | -20.8 | -8.7 | 3.1
CCCc1nc2ccc(C)cn2c1Cc1ccccc1OC | . | . | -2.5 | 2.6 | .
CC(=O)c1ccc(NC(=O)CSc2ccc3nc(-c4ccccc4)cn3n2)cc1 | -1.6 | 4.3 | . | 4.4 | 0.6
O=C(NC1CCSc2ccccc21)c1ccc([N+](=O)[O-])cc1 (centres undefined) | -0.5 | -1.8 | 8.0 | -12.1 | 0.4
COC(=O)c1ccc(Oc2coc3cc(OCc4cnn(-c5ccccc5)c4)ccc3c2=O)cc1 | -3.5 | -38.2* | 7.4 | 1.5 | 3.6
O=C(NNC(=O)C1CC=CCC1)c1cccc(Br)c1 (centres undefined) | . | . | -12.7 | 7.9 | .
N#Cc1cccc(OCCCN2CCC(C(O)(c3ccccc3)c3ccccc3)CC2)c1 | . | . | -86.1* | -11.0 | .
O=C1C(Cl)=C(N2CCOCC2)C(=O)N1c1ccc(Br)cc1 | -3.8 | -27.8 | -69.2* | -11.8 | 5.3
Cc1ccc(-c2c(C(=O)N3CCN(c4ccc(F)cc4)CC3)oc(=O)c3ccccc23)cc1 | -0.9 | 23.8 | . | 3.2 | 2.2
CN(CCOC(=O)c1ccc2c(c1)OCCO2)C(C)(C)C | -6.2 | 4.5 | 9.9 | -7.8 | 0.5
O=C(Nc1ccc2c(c1)CCCN2C(=O)c1cccs1)c1c(F)cccc1F | -7.0 | -18.5 | -11.1 | -1.8 | 3.7
CCNC(=O)c1cc2c(c(-c3cccc(-c4cccc(C(=O)N(C)C)c4)c3)n1)[C@@H](CCO)N(S(=O)C(C)(C)C)C2 (some centres undefined) | . | . | 6.1 | 7.3 | .
Cc1ccc(Nc2nc(Cl)c(C=O)s2)cc1Cl | -3.1 | 8.1 | 0.9 | -0.3 | 3.1
CCOCCc1nn2c(=O)cc(COC(=O)c3ccccc3OC)nc2s1 | -8.7 | -31.5* | . | 1.4 | 0.4
COc1ccc([C@H]2N[C@]3(CCCN(CC4CCCCC4)C3=O)[C@H]3C(=O)N(Cc4ccccc4)C(=O)[C@@H]23)cc1 | . | . | 3.5 | -0.2 | .
COc1ccc(C(C)(C)C)cc1NC(=O)COC(=O)c1cnc(C)cn1 | -6.0 | 42.0 | -64.7* | -12.8 | 2.8
Cc1ccc(S(=O)(=O)c2nc(S(=O)(=O)c3ccc(C)cc3)c(N3CCN(CCO)CC3)s2)cc1 | 0.9 | -4.0 | -91.6* | -17.6 | 5.2
O=C(N/N=C/c1ccccc1)c1ccco1 | -1.8 | 3.4 | 22.7 | 0.8 | 2.2
SMILES | D1 potentiator | D1 antagonist | D3 antag | DRD3 agonist | D1 agonist
COC(=O)c1[nH]c2cccc(OC)c2c1NC(=O)C(C)N1CCC(C)CC1 (centres undefined) | -3.7 | 8.8 | -9.1 | -15.2 | 1.1
CC(C)=CCc1c(O)cc(O)c2c(=O)c3c(CC=C(C)C)c(O)ccc3oc12 | . | . | 1.8 | 0.0 | .
O=C(Nc1nc(-c2cccs2)cs1)c1cccc(S(=O)(=O)N2CCCCC2)c1 | -4.1 | 7.4 | -68.6* | -7.5 | 4.2
CC(C)Oc1ccc(C(=O)N2CC(=O)Nc3ccc(F)cc3C2c2ccc(F)cc2)cc1 (centres undefined) | -0.3 | 7.6 | . | 2.5 | 3.0
Cc1nc(C)c(-c2csc(N)n2)s1 | -7.3 | -31.0* | -4.8 | 2.0 | 2.8
CN1CCC(Oc2ccc(Sc3ccccc3)cc2)CC1 | -8.8 | -27.6 | -20.9 | -15.7 | 77.7*
CCCCNC(=O)c1nc(C2CCN(S(=O)(=O)c3ccc(OC(F)(F)F)cc3)CC2)oc1-c1ccccc1 | . | . | -24.0 | -7.6 | .
CC(C)Nc1nc(NC(C)(C)C)nc(Oc2ccc(=O)n(-c3ccccc3)n2)n1 | 3.2 | 3.6 | 19.1 | -1.4 | 36.8*
CCCN1CCC(N(CCc2ccccc2)Cc2ccccc2)CC1 | 2.9 | -5.9 | -96.6* | -4.8 | 3.1
COc1cc(CC(=O)N2c3ccccc3N=C(c3ccccc3)C2C(=O)NCc2ccccc2)cc(OC)c1 (centres undefined) | . | . | -10.4 | -2.9 | .
Cc1cccc(CNC(=O)c2ccc(NC(=O)N3CCSc4ccccc43)cc2)c1 | -3.5 | 14.7 | . | -8.0 | 5.1
O=C(NNC(=S)NC(=O)c1ccc(Br)cc1)c1cccc([N+](=O)[O-])c1 | -1.2 | -4.5 | -10.1 | -3.1 | 32.2*
CCCN1CCC(NC(=O)c2cccc(Oc3ccccc3)c2)CC1 | -5.3 | -13.7 | -23.5 | -7.4 | 2.1
O=C1CCCN1CCCNCC(=O)N1c2ccccc2Sc2ccccc21 | -6.5 | 16.2 | -53.3* | -3.1 | 5.6
CCCN1CCN(C(=O)Cn2c(-c3cccs3)cc3ccccc32)CC1 | 0.9 | 3.5 | . | 4.8 | -1.4
CCCCNc1oc(-c2ccc(COc3ccccc3C)o2)nc1C#N | -0.1 | 0.0 | . | 2.2 | 2.3
CC(C)NS(=O)(=O)c1ccc(NC(=O)C(C)Oc2ccc(C(=O)c3ccccc3)cc2)cc1 (centres undefined) | 2.7 | -15.8 | -54.3* | -12.7 | 136.0*
CCCC(=O)Nc1sc(C(=O)OC)c(C)c1C(N)=O | -1.3 | -10.1 | -125.0* | -2.4 | 3.1
COc1ccc(OCC(=O)Nc2ccc(S(=O)(=O)N3CCN(C)CC3)cc2)cc1 | -6.4 | -38.6* | 8.3 | 4.8 | 7.7
CCN1CCN(/C=N/c2nc3c(s2)CCCC3)CC1 | -4.2 | -4.2 | -75.3* | 0.3 | 4.1
COc1cc(OC)cc(-c2noc(-c3csc([C@@H]4C[C@H](O)[C@@H](CO)O4)n3)n2)c1 | . | . | 56.7 | 2.2 | .
CC(Oc1ccc(Br)cc1)C(=O)Nc1ccc(S(=O)(=O)N(C)C2CCN(C)CC2)cc1 (centres undefined) | 12.9 | -52.2* | -26.7 | -7.5 | 126.2*
CCCCn1nc2cc(C(=O)NCCc3cccs3)ccc2c1OCC | -11.1 | -67.2* | 9.3 | 0.4 | 1.5
Cc1ccccc1CNc1ncnc2c1ncn2[C@@H]1O[C@H](CO)[C@@H](O)[C@H]1O | . | . | . | -9.4 | .
O=C(NCCO)C(=O)c1c(-c2ccccc2)cc2ccccn12 | -2.6 | -31.1* | 1.4 | -3.3 | 0.3
O=C1NC(=Nc2ccccc2Cl)S/C1=C\c1cc([N+](=O)[O-])ccc1O | -7.8 | 10.4 | -14.8 | -3.6 | 76.2*
